From PubChem BioAssay (NCI)
About 79,000 compounds went through this panel and 15% of them were active in at least one assay; those are over-represented in the sample as a whole. Rule as the data show it: active = growth inhibition above about 70%; inactive = the rest.

Legend:
[1] = NCI Yeast Anticancer Drug Screen. Data for the rad50 strain (AID 155);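 also: 0% = growth of vehicle-only cultures of the same strain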; conditions: S. cerevisiae rad50 strain growth inhibition; at 50.0 µM; active compounds read high
Summary of the method: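 Cells are treated with compound, grown, and their growth is then scored against vehicle-only cultures of the same repair-deficient yeast strain.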

[2] = NCI Yeast Anticancer Drug Screen. Data for the mec2-1 strain (AID 157); conditions: S. cerevisiae mec2-1 strain, at 50.0 µM, active compounds read high
Summary of the method: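 Each compound was tested on mec2-1 yeast, a strain altered in DNA damage repair or cell cycle control. Growth inhibition is reported relative to vehicle.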

[3] = NCI Yeast Anticancer Drug Screen. Data for the sgs1 mgt1 strain (AID 161);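 also: 0% = growth of cultures given vehicle only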; conditions: S. cerevisiae sgs1 mgt1 strain, at 50.0 µM, active compounds read high
Summary of the method: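 Read-out: growth inhibition vs vehicle controls. Cells: mutant yeast strain deficient in DNA damage repair.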

[4] = NCI Yeast Anticancer Drug Screen. Data for the cln2 rad14 strain (AID 165);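 also: 0% = growth equal to vehicle treated cultures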; conditions: S. cerevisiae cln2 rad14 strain, at 50.0 µM, active compounds read high
Summary of the method: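 Test compounds were added to cln2 rad14 yeast cultures; inhibition of growth was then determined by comparison with vehicle treatment.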

[5] = NCI Yeast Anticancer Drug Screen. Data for the bub3 strain (AID 167); conditions: S. cerevisiae bub3 mutant strain, at 50.0 µM, active compounds read high
Summary of the method: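 Part of a panel of yeast mutants defective in DNA damage repair or cell cycle regulation. Each strain is grown with compound, and inhibition is calculated relative to solvent-treated cultures.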

[6] = NCI Yeast Anticancer Drug Screen. Data for the mlh1 rad18 strain (AID 175); conditions: S. cerevisiae mlh1 rad18 strain growth inhibition; at 50.0 µM; active compounds read high
Summary of the method: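 Inhibition values reflect reduced growth of mutant yeast versus vehicle-treated controls following compound exposure; the mutations affect DNA damage repair.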

Measured: growth inhibition

Cc1ccc(N(C(=O)CC(=O)NN)C(=O)c2ccccc2Cl)cc1
inactive: [1] -12.4% | [2] -13.6% | [3] -8.25% | [4] 27% | [5] 4% | [6] -5.9%

CNN=C(C)C
inactive: [1] -2.15% | [2] 3.8% | [3] -3.4% | [4] -4.8% | [5] 2.5% | [6] -19.3%

Cc1[nH]c(=O)[nH]c(=O)c1/C=C/C(=O)NC(CO)CS(C)=O (configuration not stated)
inactive: [1] -1.5% | [2] -7.15% | [3] 0.75% | [4] 6.1% | [5] 0.75% | [6] 7.05%

CN(C)/N=C1/CCCCC1C(O)(c1ccccc1)c1ccccc1 (configuration not stated)
inactive: [1] -20.7% | [2] -19.8% | [3] -15.4% | [4] -73.3% | [5] -58.8% | [6] -10.7%

O=C(c1ccccc1)N1CC2CCC1CN2C(=O)c1ccccc1
inactive: [1] 15.8% | [2] 15.2% | [3] 4% | [4] 6.95% | [5] 42.7% | [6] -8.45%

NCC1CCCCO1 (configuration not stated)
inactive: [1] 7% | [2] 5.1% | [3] 14.2% | [4] -4.1% | [5] -16.7% | [6] -4.65%

COc1cc(CCNC(=O)CC(C)C)ccc1OCc1ccccc1
inactive: [1] -14.9% | [2] -27% | [3] 1.35% | [4] -30.5% | [5] -11.9% | [6] -15.9%

O=C(O)c1c(-c2ccccc2)c(=O)[nH]c2ccccc12
inactive: [1] -6.8% | [2] 4.05% | [3] -36.8% | [4] 17.1% | [5] 13.2% | [6] 11.1%

Clc1cc(OC2C3CC4CC(C3)CC2C4)nc(Cl)n1 (configuration not stated)
inactive: [1] 8.45% | [2] 1.45% | [3] 27.7% | [4] -1.1% | [5] 16.3% | [6] 65.8%

CCCCCCCCCCCC1=C(O)C(=O)C(I)=C(O)C1=O
inactive: [1] 63.2% | [2] 58.5% | [3] 63.1% | [4] 51.3% | [5] 14.4% | [6] 54.7%

Nc1c(Cl)ncnc1Cl
inactive: [1] -13.8% | [2] 8.3% | [3] -16.4% | [4] -0.65% | [5] 19.7% | [6] -39.7%

O=c1/c(=C/c2ccco2)sc2nc3ccccc3n12
inactive: [1] 15.8% | [2] 5.35% | [3] 14.5% | [4] 29.8% | [5] 30.1% | [6] 20.4%

CC1=CC=NN2C(=O)[C@H](C)C2C1 (some centres not stated)
inactive: [1] 5.8% | [2] 0.75% | [3] 0.3% | [4] 10.3% | [5] -9.05% | [6] 9.6%

O=C(O)C1=CN=C(C(=O)O)NN1
inactive: [1] -24.4% | [2] -23.2% | [3] -28.8% | [4] 19.5% | [5] -4.15% | [6] -34.5%

COc1ccc(-c2nnc(-c3nsc4ccccc34)o2)cc1
inactive: [1] -12.8% | [2] -31.9% | [3] -21.5% | [4] -2.5% | [5] 18.5% | [6] -14.1%

COC(=O)CCC(=O)NCC(=O)OCc1ccccc1
inactive: [1] 0.55% | [2] -1.85% | [3] -13.9% | [4] 3.05% | [5] -11.8% | [6] 19.2%

CCOc1ccc2nc(NC(=O)/C(CC(=O)CC(C3=C(O)c4ccccc4CC3=O)c3ccccc3)=N\O)sc2c1 (configuration not stated)
inactive: [1] -0.85% | [2] -7% | [3] -12.6% | [4] -18.6% | [5] -0.25% | [6] -20.1%

Cc1cc(-c2ccccc2)nc(Nc2cc3ccccc3[nH]2)n1
inactive: [1] -8.6% | [2] 13.2% | [3] -17.6% | [4] 0.05% | [5] -4.25% | [6] 0.4%

CC1(C)C(=O)CCC2(C)C(OC(=O)c3ccc(C(=O)O)cc3)CCCC12 (configuration not stated)
inactive: [1] -2% | [2] 37.5% | [3] 30.1% | [4] -15.4% | [5] 20.2% | [6] 18.4%

O=C(O)C1CSC(c2ccccc2O)N1 (configuration not stated)
inactive: [1] -17.6% | [2] -2.75% | [3] -4.6% | [4] -26.9% | [5] 5.4% | [6] -8.75%

CC(=O)Nc1ccc2c(c1)C(N1CCCCC1)c1ccccc1-2 (configuration not stated)
inactive: [1] -42.2% | [2] -17.8% | [3] 4.2% | [4] -40.1% | [5] -2.6% | [6] -5.4%

CC1=CC(=O)c2ccc3c4ccccc4n(C)c3c2C1=O
inactive: [1] -16.7% | [2] -35.1% | [3] -13.9% | [4] 0.2% | [5] -2.9% | [6] -19.9%

Brc1ccc(Nc2ccc(Br)cc2Br)c(Br)c1
inactive: [1] 28.2% | [2] 23.1% | [3] 16.6% | [4] 11.6% | [5] 3.8% | [6] 10.2%

CCN(CC)C1Oc2cc3c(cc2C(c2cc(OC)c(O)c(OC)c2)C1C)OCO3 (configuration not stated)
inactive: [1] -14.6% | [2] -23.9% | [3] -7.7% | [4] 3.35% | [5] -7.1% | [6] 3.85%

O=[N+]([O-])c1ccc(N2CCCC2)cc1
inactive: [1] 14.2% | [2] -8.05% | [3] -6.9% | [4] 0.8% | [5] 13.8% | [6] -16.7%

CCC(C)(N)C(=O)O (configuration not stated)
inactive: [1] 10% | [2] 13.3% | [3] 5.1% | [4] 2.6% | [5] 18.2% | [6] 4.05%

CN1C(=O)CNS1(=O)=O
inactive: [1] -1.45% | [2] 9.6% | [3] -4.35% | [4] -11.1% | [5] 4.6% | [6] 7.3%

Cc1cc(=NO)cc(C)n1O
inactive: [1] 43.5% | [2] 21% | [3] 54.9% | [4] -3.3% | [5] 3.55% | [6] 7.85%

O=C(/C=N/O)Nc1ccccc1
inactive: [1] 10.8% | [2] 7.25% | [3] -0.15% | [4] 7.9% | [5] 7.25% | [6] -9.35%

Cc1nn(C)c(C#N)c1[N+](=O)[O-]
inactive: [1] -7.05% | [2] -30.3% | [3] -36.3% | [4] 4.4% | [5] -16.2% | [6] 0.8%

CC(C)(C)OC(=O)NCCc1ccc(N)cc1
inactive: [1] -18.1% | [2] -5.55% | [3] 22.9% | [4] -0.7% | [5] 8.05% | [6] -10.2%

O=C(CCBr)NC(=O)OC/C=C\c1ccccc1
inactive: [1] 7.7% | [2] 34.8% | [3] 12.2% | [4] 8% | [5] 5.1% | [6] 15.2%

[N-]=[N+]=NC1CC(n2ccc(=O)[nH]c2=O)OC1CO (configuration not stated)
inactive: [1] -16.6% | [2] -21.9% | [3] 3.3% | [4] -13.6% | [5] -12.8% | [6] -6.85%

CCN(CC)CCO/N=C1\CC(c2ccc(OC)c(OC)c2)Oc2ccccc21 (configuration not stated)
inactive: [1] 3.8% | [2] 13.7% | [3] 2.65% | [4] 26.6% | [5] -9.85% | [6] 9.8%

CCN(CC)P(=O)(c1ccc2c(c1)OCCOCCOCCOCCO2)N(CC)CC
inactive: [1] 28.9% | [2] 22.9% | [3] 21.7% | [4] 23.3% | [5] 33.6% | [6] 37%

CCN(CC)/[N+]([O-])=N/O
inactive: [1] 26.6% | [2] -14.8% | [3] -2.35% | [4] -0.6% | [5] 15.8% | [6] 16.1%

CCCCCCCOCC(=O)OC
inactive: [1] 3.6% | [2] -0.7% | [3] 2% | [4] -21.2% | [5] 10.2% | [6] 1.45%

O=[N+]([O-])c1ccc(C(O)(C#CCN2CCCC2)c2ccccc2)cc1 (configuration not stated)
inactive: [1] 20.5% | [2] 11.9% | [3] -24.1% | [4] 10.2% | [5] 3.5% | [6] 12.7%

CC1NC(=O)C(C)C(c2ccccc2)N(N=O)C1c1ccccc1 (configuration not stated)
inactive: [1] -10.7% | [2] 7.8% | [3] 14.6% | [4] 0.05% | [5] -25.6% | [6] 11%

CCOC(=O)C1=C(C(=O)c2cccc3ccccc23)C(c2cccc([N+](=O)[O-])c2)C(C(=O)c2cccc3ccccc23)=C(C(=O)OCC)N1
inactive: [1] -12.9% | [2] -7.75% | [3] 13.7% | [4] -26.3% | [5] -45.6% | [6] -25.2%

CCCCCCCCCCCCCCCCC[CH2][Sn]([Cl])([CH2]CCCCCCCCCCCCCCCCC)[CH2]CCCCCCCCCCCCCCCCC
inactive: [1] 9.15% | [2] -1.2% | [3] -16.7% | [4] -2.55% | [5] -2.1% | [6] -13.7%

O=S(=O)(O)c1ccc2cc(O)ccc2c1
inactive: [1] 35.7% | [2] 14.6% | [3] 13.8% | [4] 14.5% | [5] 20.8% | [6] 28.4%
